According to PubChem BioAssay AID1508600 (Functional Genomics Laboratory (NCATS/FGL), 2020):
In all, about 53,000 sequences went through this assay and about 3,700 (7%) were called active.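 Rule for the calls: active = gene knockdowns whose robust z-score for IL-1 alpha signal is at least 2 or at most -2, so actives lie on both sides; inactive = the rest.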 Shown is part of a subset that was picked to be rich in actives.

assay: Components of the Cytosolic LPS Sensing Pathway: Gene Identification via Genome-wide siRNA Screen; details: RAW264.7 macrophages, IL-1a HTRF, actives lie on both sides, screened at 100 nM (by protocol), cells primed 5 h with Pam3CSK4 first;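 note: robust z of the log signal after scaling to non-targeting control siRNA wells of the plate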
In short: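 RAW264.7 mouse macrophages reverse-transfected with single siRNAs (100 nM final) for 48h, primed with Pam3CSK4 for 5 hours, then transfected with LipidA for 24 hour. Supernatant IL-1a read by HTRF; values normalized to negative-control median, log-transformed robust z-scores.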

Sequence	z-score
GGCAGCAUUAAAACUUAAGTT against Chtop	2.71 (active)
GGCAGUCAACAAAGAAGACTT against Metap1d	-0.711 (inactive)
GGUUCGUAAAAUUAUUAGGTT against Vcl	1.09 (inactive)
GGAUCUUCUCUGCCUAUAUTT against Arpc1b	-1.42 (inactive)
GGAGUUCAAAGAUGCAAUUTT against Zfyve27	2.33 (active)
GGAAAUGUUUAUCACGGUUTT against Scube2	2.05 (active)
GGCUUAUUGGAAGAGGACGTT against Ier5	0.559 (inactive)
GGACGAAGAGGAGAAAGAGTT against Ccdc184	-1.25 (inactive)
GCAACCAUUCUGGUAUUACTT against Zfp108	0.904 (inactive)
GGGCUUGUAGAUGUGCGUATT against Hic2	3.32 (active)
GGAGGGAAUAUGCAAAUAGTT against Ftdc2	2.36 (active)
GGAAUAAAACUUCUGAGAATT against Oog1	-1.66 (inactive)
GCCAGUUCAUACAAGAGGGTT against Zfp946	0.623 (inactive)
GGUCAGAGAAAUGAUGUCUTT against Osbpl11	-1.77 (inactive)
GGGACAAGUUCAUCUGAUATT against Rin1	2.06 (active)
CCCUCUCUGGGACUACAUATT against Zfp395	0.00687 (inactive)
CCAUACCGAUCAAAUUCCCTT against Pfn2	-0.596 (inactive)
CCCUGGAUUGAGGAUCGUUTT against Mrgpra8	-1.14 (inactive)
GGCAAAUGUACUAAAAUGATT against Gpr34	0.764 (inactive)
GGUUAUAUGCAGAGGAACUTT against Arid1a	-0.436 (inactive)
GGAAGUGGAAGUUCUGAAGTT against Tsc22d1	-0.886 (inactive)
GGCUUUGAGCAUGUUUUCATT against Hspb7	7.14 (active)

Sequence	z-score
GGUGUUUACUCCGUACCCATT against Tbrg4	-2 (inactive)
GGUGAUCAACAAUGGCAAUTT against Clec4a3	1.26 (inactive)
GCUAAGACAGAACUCUUCUTT against Nap1l5	3.14 (active)
GGAGAAGGAUGAAGACGGATT against Map1lc3a	0.397 (inactive)
CCACUGUUACCAUUAUAAUTT against Pramel4	-0.594 (inactive)
GCCUGGAGAAGUGAACUCUTT against Tll1	-1.65 (inactive)
GGCCGAGAGUAUUUCUACATT against Efna5	-0.254 (inactive)
GCUGAAAUAGUUGCUAAAUTT against Usp6nl	0.443 (inactive)
GGGUUUGGACUGAUAUACUTT against Vrk2	-0.465 (inactive)
GCUUUUUGACUACGUAGCCTT against Hkdc1	0.0141 (inactive)
CGUACAACCUCAAGGUUCUTT against Lag3	-1.68 (inactive)
GGUGGUCCAGACCAAGUACTT against Pfdn5	-1.02 (inactive)
GGCAUAGUGAAUUUAGUCUTT against Iqub	0.526 (inactive)
GGCAGCAUUACACUGAAUCTT against Slc36a4	0.436 (inactive)
CCAAUAAAAGUGCACACCUTT against Actb	2 (active)
GGUUAGUUCCUUAAAUUCCTT against BC016579	1.21 (inactive)
GGCACACUCACUCCUUUGATT against Mis18bp1	0.145 (inactive)
CCUUUGUAGGAACAAUUUATT against Phlda1	0.409 (inactive)
GGACUCCUCAUGCUGAAGATT against Cdh13	1.97 (inactive)
GUCUUCUCUGCCUGUCUGATT against Lce3c	-0.0986 (inactive)
CCUCAAACUCGGUUUGAUUTT against Acp6	-0.773 (inactive)
CCGGAAAUUUUCUUUGCCCTT against Sec23ip	-1.12 (inactive)

Sequence	z-score
GCAAUAGAAUCACAUAGGATT against Glyctk	1.35 (inactive)
CCCACAGUGCAAAAAUGACTT against Olfr663	-2.26 (active)
GGAAUCUGAAUUUUUGUGUTT against Commd1	-0.576 (inactive)
GGUUAUCCAACCUAGAAUATT against Tmlhe	0.74 (inactive)
GGUCAAGUGUAACAAAGAATT against Bcorl1	-0.417 (inactive)
GGACCAUUCUGGCUACUCATT against Ankrd34b	-2.17 (active)
CCUUUCCUAACUUGAUCACTT against Cbr2	0.443 (inactive)
GGAAAUCGAGGACUUAUACTT against Wnk4	3.54 (active)
GGAUGGACCUUCAGAAAAGTT against Srrm4	-1.63 (inactive)
GCACUACCUGUAUUAAACUTT against Efhd2	-0.652 (inactive)
GCUACGCUUCCUUAUUUGCTT against Tubgcp3	0.525 (inactive)
GUGUAUCCCAGGCUAUCACTT against Vmn1r19	-1.17 (inactive)
CCUGCUUAGGACCAUCGACTT against Lrrn2	-0.0914 (inactive)
GGACAGACCACACUUCAUGTT against Foxp3	-0.494 (inactive)
CCUGCUCAAACUUUUGUGGTT against Ephx4	0.928 (inactive)
GCCAGAGAUUCCUCAACGATT against Rpp21	-2.48 (active)
CCAUCUAUGGUAUGGAGCGTT against Abcg4	0.606 (inactive)
GGGAUCUUUUACUCAUACUTT against Olfr862	-1.95 (inactive)
CCAUUAUCCUGGUGUGUAUTT against Olfr1362	-0.0735 (inactive)
GGGUUAGAGUAAGGUAUUATT against Tsn	-0.879 (inactive)
GGUGACAGAUGUUUAUGAGTT against Ccdc28b	-1.91 (inactive)
CCCAAAACUUCGUUUGUGUTT against Vezf1	-0.973 (inactive)

Sequence	z-score
GCAUAUAAUGUCUAACUCGTT against Eml4	-0.0328 (inactive)
CCGCAAAGUGAGCAAGGUGTT against Id1	-0.63 (inactive)
GGAGCUUCUUUUCCCUCUATT against Gcgr	-0.684 (inactive)
GGAAAUUAAACAGAAACAGTT against Ube2j2	-0.471 (inactive)
CCAGAUGGGAUACCUCUACTT against Tmed6	0.303 (inactive)
GGUUGGAGUUAUAGAUUUUTT against Rufy3	1.42 (inactive)
CCUAGUGUGUUAAUUGUAATT against Ric1	-1.28 (inactive)
CCGACAAACGCAAGGUGAUTT against Rtl8c	-0.382 (inactive)
GGAUCACUUUGACCACAACTT against Rab31	1.43 (inactive)
GGGAAGCCUUUUUUAUCGGTT against V1rb5	0.838 (inactive)
GCUCUUUGGUCGAGAACCATT against Mup5	-2.42 (active)
GGAGUCACCAGACUUGUGUTT against Svs3b	0.637 (inactive)
GGAUCCUUACAAUAACAUUTT against Mmut	2.04 (active)
GGCAUGAUCAGCACAUCACTT against Rpap1	0.578 (inactive)
GCUCAUCGAGCCUGUACACTT against Med26	-0.296 (inactive)
CGACUUGAACUCUAUGGCGTT against Ascl1	-0.12 (inactive)
CCGUCUUCUGCUGUGGAACTT against Ctrc	2.6 (active)
GGUCAGUAUCAGAAUGAUCTT against Rft1	-0.831 (inactive)
CGAUGGAAGUUUAAACCUCTT against Htr1a	0.326 (inactive)
CCAGCUAAAAAGAUGGUAGTT against Rreb1	0.319 (inactive)
CGAACUGGUAGAAGUUAUUTT against Csgalnact2	2.07 (active)
GCACAAGCGUGGAACACAUTT against Dctn2	0.702 (inactive)

Sequence	z-score
CCAUGUAAGAUGUUAAGUATT against Abcb1a	-0.265 (inactive)
GGAAAAAAGGAUUUCAAACTT against Rad9b	1.3 (inactive)
CCAAAAUCGGGAAAGGAAATT against Ldb2	-0.00816 (inactive)
GCUCCUGAUCAAAUAAAGUTT against Ldhb	0.279 (inactive)
GGGCUUCUUUGACCUCAUCTT against Kdelr1	-2.71 (active)
GGAUCCUUCGCUUUUAUCGTT against Nox1	-0.343 (inactive)
GGGUGGAGAACCAAGUUUUTT against Tmed6	3.21 (active)
GCUGGAAUAUAGGAAUGUCTT against Pex11g	-0.0512 (inactive)
GGAUCCUAAUGAGGACAUUTT against Jchain	2.75 (active)
GGAACAGGAAUAUGAAAGATT against Olfr836	-0.903 (inactive)
GCUCCAACAAGGCAUAAAATT against Dis3	-1.71 (inactive)
CGCUGUUUGUUCAAGAGGATT against Thbs1	1.05 (inactive)
CCAAUUCACUUAGGAGCUGTT against Psma4	-2.1 (active)
CCAUGUUAGAACUGGGACUTT against Tafa2	2.44 (active)
GCAUUUUAGACUCAGAAUCTT against Car3	-0.047 (inactive)
GCUAAGUUUCACCCAAAGGTT against Dennd2c	1.42 (inactive)
GGCCAAAGCCAGAAUCUCATT against Zfp281	3.07 (active)
GGAACAAGUACAUACUUAUTT against Frs2	2.09 (active)
GGAUCUUAGUAAUAUUGGUTT against Ash2l	-0.72 (inactive)
GGCCAUACACCUGUGACAUTT against Osr2	1.37 (inactive)
